Compound activity: PubChem BioAssay, The Scripps Research Institute Molecular Screening Center
MITF inh: inhibitors of human MITF | O75030 | AlphaScreen MITF homodimerization, bead proximity signal | inhibition, % at 2.6 µM | hit rate 0.91% among 650,000; in the data active = inhibition above about 50%;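 note: 0% = vehicle wells with protein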
Target sequence (O75030 whole entry, looked up): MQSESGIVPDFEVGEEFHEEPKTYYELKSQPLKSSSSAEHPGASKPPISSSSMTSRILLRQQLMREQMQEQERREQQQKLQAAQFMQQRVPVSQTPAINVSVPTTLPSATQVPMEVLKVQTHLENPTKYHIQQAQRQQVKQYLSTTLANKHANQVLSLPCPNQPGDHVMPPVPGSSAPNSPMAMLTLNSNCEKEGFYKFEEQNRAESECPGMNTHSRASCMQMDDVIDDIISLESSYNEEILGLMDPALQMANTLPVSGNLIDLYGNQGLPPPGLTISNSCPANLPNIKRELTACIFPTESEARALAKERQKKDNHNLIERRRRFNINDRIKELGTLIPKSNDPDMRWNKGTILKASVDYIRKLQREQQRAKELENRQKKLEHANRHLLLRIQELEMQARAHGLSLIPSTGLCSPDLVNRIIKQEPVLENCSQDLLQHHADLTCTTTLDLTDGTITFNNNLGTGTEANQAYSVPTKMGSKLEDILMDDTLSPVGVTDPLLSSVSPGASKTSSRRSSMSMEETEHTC
GPR151 ag: activates the human receptor GPR151; Q8TDV0; activation, % at 11.2 µM; PathHunter beta-arrestin GPR151 cells, luminescence; hit rate 1% among 650,000; in the data active = activation above about 4.9%;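 note: 0% = median of compound wells and 100% = cells with positive control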
TEAD-YAP inh: TEAD-YAP interaction inhibition; hit rate 1.4% among 640,000; inhibition, % at 9.12 µM; HEK-TIYL cells, TEAD-Gal4/YAP UAS-luciferase luminescence; AID 1259422; in the data active = inhibition above about 32%;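 note: 0% = median of test compound wells and 100% = reference inhibitor wells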
FBW7 activator: activators of human E3 ligase FBW7. Q969H0. normalized activity (activation), % at 26.1 µM. AlphaScreen FBW7–phospho-cyclin E peptide binding, activator screen. hit rate 0.13% among 650,000; in the data active = normalized activity above about 1.9%;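 note: purified mutant Fbw7 with reduced substrate affinity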
MITF inh conf: human MITF inhibition, confirmation; hit rate 16% among 4,700; inhibition, % at 2.6 µM; AlphaScreen MITF homodimerization, biotin/His-MITF beads; shares compounds with MITF inh;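 active = inhibition above a cutoff derived from the DMSO control wells, cut at about 28% in these data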;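 note: 0% = MITF dimer wells with DMSO only; inhibitors lower the bead chemiluminescence by keeping MITF from dimerizing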
AlphaScreen DR: AlphaScreen optical interference, dose response counter-screen; IC50, µM; shares compounds with MITF inh; hit rate 6% among 480; AlphaScreen optical interference counterscreen, cell-free; AID 1259373; call rule not given here
AS interf ctr: optically interferes with AlphaScreen signal; shares compounds with MITF inh; LysRS AlphaScreen counterscreen, signal interference, triplicate; inhibition, % at 2.6 µM; hit rate 7.6% among 4,700; AID 1259376;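 active = inhibition above a cutoff derived from the DMSO control wells, cut at about 30% in these data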
* marks the source's active call; other numbers are inactive results. Rows were chosen to be rich in hits. Some 3.4% of all compounds tested hit in one or more screens of this group.

Results for Cc1ccccc1NC(=O)CN1CCN(CC(=O)c2ccco2)CC1 ?
MITF inh: 59*; GPR151 ag: 0; TEAD-YAP inh: 1; FBW7 activator: 0; MITF inh conf: 27; AS interf ctr: 19

Results for COc1ccc(CCNc2cc(C)nc(Nc3ccncc3)n2)cc1 ?
MITF inh: -4; GPR151 ag: 1; TEAD-YAP inh: -4; FBW7 activator: 0

How did O=C(NCCc1ccc(O)cc1)c1csc(Nc2ccc(-n3ccnc3)cc2)n1 do in these assays?
MITF inh: 25; GPR151 ag: -2; TEAD-YAP inh: 31; FBW7 activator: 0

Results for C=CCNCCOc1ccc(C(C)(C)C)cc1C ?
MITF inh: 51*; GPR151 ag: 1; TEAD-YAP inh: 10; FBW7 activator: 0; MITF inh conf: -12; AS interf ctr: 5

What do the screens show for `Cc1cccc(N2CCN(C(=O)c3ccc(N4CCCC4=O)cc3)CC2C)c1` (stereo not drawn)?
MITF inh: -2; GPR151 ag: 0; TEAD-YAP inh: -2; FBW7 activator: 0

How did Cc1nc(C)c(-c2csc(Nc3ccc(F)cc3)n2)s1 do in these assays?
MITF inh: 8; GPR151 ag: -1; TEAD-YAP inh: -43; FBW7 activator: 0

What do the screens show for `COC(=O)C1=CN(C)C=C(C(=O)OC)C1c1ccc(Cl)c([N+](=O)[O-])c1`?
MITF inh: 15; GPR151 ag: 1; TEAD-YAP inh: -3; FBW7 activator: 0

How did c1ccc(-c2nc(NCCCn3ccnc3)cc(-c3cccnc3)n2)cc1 do in these assays?
MITF inh: 54*; GPR151 ag: 0; TEAD-YAP inh: 11; FBW7 activator: -1; MITF inh conf: 34*; AS interf ctr: 44*

How did COc1cccc(CN2CCN(S(=O)(=O)Cc3ccccc3)CC2)c1 do in these assays?
MITF inh: 68*; GPR151 ag: 0; TEAD-YAP inh: 1; FBW7 activator: 0; MITF inh conf: 4; AS interf ctr: 14

What do the screens show for `Cc1ccc(C)c(NC(=O)CC(NCCN)C(=O)O)c1` (stereo not drawn)?
MITF inh: 81*; GPR151 ag: 0; TEAD-YAP inh: 5; FBW7 activator: 0; MITF inh conf: 36*; AS interf ctr: 58*

Results for O=C(O)C(=O)/C(N=Nc1ccccc1)=C(/O)c1ccc(Br)cc1 ?
MITF inh: 8; GPR151 ag: 1; TEAD-YAP inh: -9; FBW7 activator: 0

What do the screens show for `c1ccc2c(c1)CC(c1nc3ccc(-c4cn[nH]c4)cc3[nH]1)O2` (stereo not drawn)?
MITF inh: 4; GPR151 ag: -1; TEAD-YAP inh: -28; FBW7 activator: 0

What do the screens show for `CN1CCN(CCCOc2ccccc2C=O)CC1`?
MITF inh: 65*; GPR151 ag: -1; TEAD-YAP inh: -2; FBW7 activator: 1; MITF inh conf: 6; AS interf ctr: 17

Results for N#Cc1ccc(OCC(O)CNCCCN2CCCC2=O)cc1 (stereo not drawn) ?
MITF inh: 51*; GPR151 ag: -1; TEAD-YAP inh: -3; FBW7 activator: 0; MITF inh conf: -4; AS interf ctr: 7

Results for Cc1cccc(CCNC(=O)CN(C)S(=O)(=O)c2cnc[nH]2)c1 ?
MITF inh: 76*; GPR151 ag: 0; TEAD-YAP inh: -1; FBW7 activator: 0; MITF inh conf: 10; AS interf ctr: 20

What do the screens show for `CCN1CCN(CC(=O)NCc2ccco2)CC1`?
MITF inh: 80*; GPR151 ag: 0; TEAD-YAP inh: 9; FBW7 activator: 0; MITF inh conf: 13; AS interf ctr: 4

Results for Cc1cccc(C)c1OCCCCN1CCNCC1 ?
MITF inh: 64*; GPR151 ag: 1; TEAD-YAP inh: 7; FBW7 activator: 0; MITF inh conf: 5; AS interf ctr: 2

Results for Cn1c(-c2cccc([N+](=O)[O-])c2)n[nH]c1=S ?
MITF inh: 1; GPR151 ag: 0; TEAD-YAP inh: 3; FBW7 activator: 0
